# Experimental data taken from PubChem BioAssay (NCI).
# Compounds without any hit were thinned out: in the full panel of roughly 83,000, 20% have a hit.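 Each cell line was grown in a 96-well plate and treated with one concentration of compound for 48 hours. Values below 10 were considered active.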 Values without a mark were called inactive. Calls of active or inactive are those of the source.
# Columns and labels:
# Assay in all cases: NCI-60 one-dose screen, 48 h (100 = growth as untreated, 0 = no growth, -100 = all killed)
# Details in all cases: 10 µM unless noted
# HCT-15 colon = test system: HCT-15 colon
# HT29 colon = test system: HT29 colon
# SNB-75 CNS = test system: SNB-75 CNS
# SNB-19 CNS = test system: SNB-19 CNS
# U251 CNS = test system: U251 CNS
# PC-3 prostate = test system: PC-3 prostate
# SK-MEL-5 melanoma = test system: SK-MEL-5 melanoma
# UACC-62 melanoma = test system: UACC-62 melanoma
# LOX IMVI melanoma = test system: LOX IMVI melanoma
# SK-MEL-28 melanoma = test system: SK-MEL-28 melanoma
SMILES,growth (HCT-15 colon),growth (HT29 colon),growth (SNB-75 CNS),growth (SNB-19 CNS),growth (U251 CNS),growth (PC-3 prostate),growth (SK-MEL-5 melanoma),growth (UACC-62 melanoma),growth (LOX IMVI melanoma),growth (SK-MEL-28 melanoma)
CCOC1=C(Cl)C(=O)C(OCC)=C(Cl)C1=O,107%,101%,93.3%,96.3%,104%,104%,105%,98.1%,104%,109%
Clc1ccc(N/N=C/c2ccccn2)nc1,20.6%,27.3%,21.7%,28.2%,18.1%,39.3%,-66.3% (active),-7.02% (active),-6.42% (active),20%
CNc1ccc(Nc2ccc(S(=O)(=O)O)cc2)c2c1C(=O)c1ccccc1C2=O,98.6%,105%,101%,104%,96.6%,101%,99.9%,94.6%,88.2%,112%
Cc1ncc(C(=O)Nc2ccc(CN3CCN(C)CC3)c(C(F)(F)F)c2)cc1C#Cc1c(N)ncc2ccccc12,-90.8% (active),-89% (active),-90.6% (active),-100% (active),-99.6% (active),-76.7% (active),-99.6% (active),-82.3% (active),-89.9% (active),-96.5% (active)
COc1cc(/C=C/C(=O)/C=C(/C=C/c2ccc(OC(C)=O)c(OC)c2)OB(F)F)ccc1OC(C)=O,15.4%,61.4%,53%,69.4%,33.3%,63%,69.6%,49.6%,20%,66.8%
O=C(N/N=C\c1ccc(-c2ccc(Br)cc2)o1)c1cc2oc(-c3cccc(C(F)(F)F)c3)cc2[nH]1,84.5%,110%,72.3%,97.9%,84.1%,102%,102%,108%,86%,81.5%
O=C1C(=O)c2ccccc2C(O)=C1CCCc1ccc(Oc2ccccc2)cc1,74.1%,113%,71.2%,62%,36.1%,37.5%,55.1%,36.5%,38.9%,74.8%
COc1ccc(-c2nc(SCC(C)C)nc(Nc3ccc(C)cc3)c2C#N)cc1,84.8%,82.9%,60.6%,78.4%,21.2%,86.1%,86.1%,102%,73.9%,94.6%
Cc1ccc(C(=O)Nc2ccc(CN3CCN(C)CC3)c(C(F)(F)F)c2)cc1C#Cc1cncc2ncccc12,-92.9% (active),-89.3% (active),-83.9% (active),-99.3% (active),-93.8% (active),-69.3% (active),-99.3% (active),-84.8% (active),-79% (active),-90.4% (active)
COc1ccccc1Cn1cc2c(c1)-c1oncc1CC2,15.7%,9.87% (active),13.7%,38.3%,28.4%,25.4%,18%,54.6%,37.5%,55.3%
c1cc[c]([Bi]([c]2ccccc2)[c]2ccccc2)cc1,103%,112%,76.9%,102%,99.6%,85.2%,97.8%,94.6%,98.6%,102%
CC(=O)NNC(=O)c1sc(NC(C)=O)nc1C,95.7%,87.3%,99.2%,92.4%,102%,90.8%,103%,91.9%,94.4%,95.9%
CCOc1ccc(/C=N/NC(=O)c2cccc3ccccc23)cc1OCC,97.2%,103%,106%,110%,100%,90.1%,92.1%,93.4%,92.7%,103%
C#CCCCCCCC[C@@H]1OC(=O)[C@H]([C@@H](C)CC)NC(=O)[C@@H]([C@@H](C)CC)NC(=O)CC(=O)[C@@H]1C,97.3%,122%,80.9%,97.6%,105%,90.8%,102%,83%,92%,109%
Cc1ccccc1-n1c(C)nc2cc(NC(=O)c3ccc(Cl)cc3)ccc2c1=O,63.7%,62.9%,103%,75.9%,77.6%,61.2%,0.858% (active),42.2%,69.4%,79.5%
O=C(Nc1cccc(Cn2c(=O)[nH]c3ccc(Oc4ncccn4)cc3c2=O)c1)c1ccc(Cl)cc1,59%,40.3%,50.9%,58.5%,63%,46.2%,12.6%,53.9%,66.5%,69.3%
c1ccc(Nc2ncc3c(n2)-c2cccn2CC3)cc1,32.9%,114%,83.3%,103%,93.7%,81.3%,67%,80.1%,92.4%,107%
COC(=O)c1ccc2[nH]c(O)c(C(=Nc3ccc(N(C)C(=O)CN4CCN(C)CC4)cc3)c3ccc(N)cc3)c2c1,99.4%,42.6%,42.5%,83.9%,82.2%,83.4%,85.2%,110%,74.6%,87.1%
FC(F)(F)c1cccc(-c2[nH]ncc2-c2nnnn2-c2ccccc2)c1,35.6%,15.1%,47.5%,50.8%,30.1%,44%,20.8%,36.9%,44.8%,60.8%
CC(O)CN(CC(C)O)N(CC(C)O)CC(C)O (stereo not given),93.6%,99.3%,93.1%,99.1%,90.9%,99.4%,105%,102%,93.7%,107%
CC1(C)N=C(N)N=C(N)N1c1cccc(CCCCOc2ccccc2)c1,58.5%,11.3%,60.8%,32.4%,11.4%,-6.9% (active),17.9%,20.8%,15.9%,39.3%
C/C=C/C/C=C/[C@H](C)C[C@H](O)[C@@H]1C[C@@H]2O[C@H]2/C=C/[C@@H]2OC(C)(C)O[C@H]2/C=C/C[C@H](C)CC(=O)O1,19.7%,28.1%,36.3%,62.2%,30%,57.8%,31%,8.91% (active),44.3%,59.3%
c1ccc(Nc2ccccn2)cc1,96.2%,99.4%,118%,98.9%,103%,102%,106%,93.7%,102%,112%
O=c1c2c(c3ccccc3n1-c1ccccc1)NC(=S)NC2c1ccc(Cl)cc1 (stereo not given),28.6%,41.5%,41%,39.7%,32.4%,-4.33% (active),1.08% (active),22.4%,8.65% (active),48.2%
Cc1ncc(C(=O)Nc2ccc(CN3CCN(C)CC3)c(C(F)(F)F)c2)cc1C#Cc1c(N)ncc2ccc(F)cc12,-93.2% (active),-87.4% (active),-3.33% (active),-99.6% (active),-88.3% (active),-83.6% (active),-70.2% (active),-28.7% (active),-74.2% (active),-85.8% (active)
COc1ccc(-c2nc(SCC(C)C)nc(Nc3ccc([N+](=O)[O-])cc3)c2C#N)cc1,101%,97.1%,88.1%,88.4%,80.9%,92.6%,96.3%,99%,91.7%,107%
Cc1nc2c(nnn2-c2ccccc2)c2nc(-c3ccc(Cl)cc3)oc(=O)c12,108%,115%,91.4%,107%,106%,105%,103%,98.4%,96.9%,102%
